# According to PubChem BioAssay (NCI):
# Where “and” joins values, the source holds several entries; their conditions need not be identical. Equal entries are not always repeated. This is part of a sample that, as a whole, favours compounds with a hit. Of some 83,000 tested, about 20% had one in any assay.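 Results are percent growth after 48 hours of single-concentration exposure. 100 means growth as in untreated cells, lower positive values show inhibition; negative values down to -100 show cell death.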 Calls of active or inactive are those of the source. The calls were made as follows: active = growth percent below 10; inactive = the rest.
# Tested on: HL-60(TB) leukemia
# Experiment: NCI-60 one-dose screen, 48 h (100 = growth as untreated, 0 = no growth, -100 = all killed)
structure (smiles),measurement,setting,value
O=C1CC(=O)N(C(=O)c2nn(-c3ccc(Cl)cc3)cc2O)N1,growth,10 µM unless noted,4.53% (active)
Fc1ccc(CNc2c3ccccc3nc3ccccc23)c(F)c1,growth,10 µM unless noted,58.3% (inactive)
N#CC(C#N)=NO,growth,10 µM unless noted,104% (inactive)
C=CCn1c(C)nc2cc(Nc3nc(Nc4ccc5nc(C)n(CC=C)c5c4)c4ccccc4n3)ccc21,growth,10 µM unless noted,-52% (active)
CCOc1ccc(/C=N/N=C(N)N)cc1OCC,growth,10 µM unless noted,64.5% (inactive)
COc1ccc(/C=N/C2=C(C#N)C(c3cccc(Cl)c3)c3c(ccc4ccccc34)O2)cc1 (stereo not given),growth,10 µM unless noted,-18.6% (active)
Nc1c(C(=O)Nc2cccc3ccccc23)sc2nc3c(cc12)COCC3,growth,10 µM unless noted,-4.22% (active)
Nc1nc2ccccc2c2c1S(=O)(=O)c1ccc(Cl)cc1C2=O,growth,10 µM unless noted,-24.2% (active)
CN(C)c1ccc(/C=N/NC(=O)COc2cc(=O)n(C)c3ccccc23)cc1,growth,10 µM unless noted,98.5% (inactive)
Cn1c(I)c(C#C[Si](C)(C)C)c(=O)n(C(=O)c2ccccc2)c1=O,growth,10 µM unless noted,-59% (active)
O=C(/C=C/c1ccc(Cl)s1)c1ccc(Cl)s1,growth,10 µM unless noted,119% (inactive) and 111% (inactive)
COc1cc2cc(Oc3ccc(NC(=O)Nc4ccc(Cl)c(Cl)c4)cc3)c(C)nc2cc1OCCN1CCOCC1,growth,10 µM unless noted,97.9% (inactive)
O=S(=O)(NCCCNc1cc(-c2cn(-c3ccccc3)nc2-c2cccc(O)c2)ccn1)c1ccccc1,growth,10 µM unless noted,42.8% (inactive)
CCN(CC)CCOc1ccc(C(=C(C)c2ccc(Cl)cc2)c2ccc(OCCN(CC)CC)cc2)cc1,growth,10 µM unless noted,-55.5% (active)
CC1(C)S(=O)(=O)OCCOS1(=O)=O,growth,10 µM unless noted,95.6% (inactive)
CC(=O)N1C(=S)NC(=O)C1Cn1c(-c2ccccc2)nc2ccccc21 (stereo not given),growth,10 µM unless noted,98.9% (inactive)
CN(C)c1ccc(/C=C/c2ccnc3ccccc23)cc1N,growth,10 µM unless noted,43.5% (inactive)
O=c1c2cc(F)ccc2sc2c(NCCN3CCCCC3)nc3ccccc3c12,growth,10 µM unless noted,57% (inactive)
CCN(CC)CCOc1ccc(NC(=O)C(C(C)C)N2C(=O)/C(=C/c3ccc(Br)cc3)SC2=S)cc1 (stereo not given),growth,10 µM unless noted,27.6% (inactive)
Clc1ccc(-n2cnc3c(Cl)ncnc32)cc1Cl,growth,10 µM unless noted,45.7% (inactive)
Cc1ccc(-c2nc3ccc(Cl)cc3c(=O)n2N2C(=O)CSC2c2ccccc2Cl)cc1 (stereo not given),growth,10 µM unless noted,97.1% (inactive)
COc1ccc2c(c1)C(C)Cc1c(ncnc1-n1c(C)nc3ccccc31)N2C (stereo not given),growth,10 µM unless noted,1.95% (active)
COc1ccc(CN2C(=O)/C(=C\c3cc(OC)c(OC)c(OC)c3)c3ccccc32)cc1,growth,10 µM unless noted,-16.2% (active)
Nc1nc(-c2cc3ccccc3o2)cc(=O)c(=O)[nH]1,growth,10 µM unless noted,107% (inactive)
COc1cc(-c2nc3cc(Cl)c(Cl)cc3[nH]2)ccc1OCC(=O)N=Nc1c(O)[nH]c2ccc([N+](=O)[O-])cc12,growth,10 µM unless noted,94.9% (inactive)
C1CCC([PH+](C2CCCCC2)C2CCCCC2[PH+](C2CCCCC2)C2CCCCC2)CC1.[Au].[CH-]1CCCCC1C1CCCC[N-]1 (stereo not given),growth,10 µM unless noted,-29.9% (active)
CCN(CC)c1cc(C)c2cc(NC(=O)c3cccc(OC)c3)ccc2n1,growth,10 µM unless noted,84.7% (inactive)
O=C1/C(=C\c2cn(-c3ccccc3)nc2-c2ccc(-c3cccs3)cc2)CCc2ccccc21,growth,10 µM unless noted,50.2% (inactive)
O=[N+]([O-])c1ccccc1N(S(=O)(=O)c1ccccc1)S(=O)(=O)c1ccccc1,growth,10 µM unless noted,5.52% (active) and 108% (inactive)
COc1ccc(C(=O)N2NC(=O)/C(=C/c3ccc(Br)cc3)N=C2c2ccccc2)cc1,growth,10 µM unless noted,4.51% (active)
NCCCNc1nc2ccccc2c2c(=O)c3cccc(F)c3sc12,growth,10 µM unless noted,13.9% (inactive)
CC1=CCC2CC1C2(C)C (stereo not given),growth,10 µM unless noted,105% (inactive) and 92.9% (inactive)
CCN(CC)c1ccc2c(c1)Oc1nc(N)c(C#N)c(N)c1C2Sc1ccc(OC)cc1 (stereo not given),growth,10 µM unless noted,-16.6% (active)
Nc1ncnc2c1ccn2-c1cccc(NC(=O)c2cccc(C(F)(F)F)c2)c1,growth,10 µM unless noted,104% (inactive)
CCOc1ccc2nc3ccc(Cl)cc3nc2c1,growth,10 µM unless noted,63.7% (inactive)
C=C[C@@H]1C[C@@H]2Cc3cc(Cl)ccc3N1O2,growth,10 µM unless noted,13.8% (inactive)
CCOC(=O)CC[C@H](NC(=O)c1ccc(NC)c2ccccc12)C(=O)OCC,growth,10 µM unless noted,105% (inactive)
NC(CSC(c1ccccc1)(c1ccccc1)c1ccccc1)C(=O)NCC(=O)O (stereo not given),growth,10 µM unless noted,55% (inactive)
COc1ccc2nc(NC(=O)CSc3nnc4n3S(=O)(=O)c3ccccc3N4C)sc2c1,growth,10 µM unless noted,53.8% (inactive)
CCN(CC)CCCCCCNc1ccnc2cc(Cl)ccc12,growth,10 µM unless noted,103% (inactive)
COCCOc1cnc2ccn([C@H](C)c3nnc4c(F)cc(-c5cnn(C)c5)cn34)c(=O)c2c1,growth,10 µM unless noted,136% (inactive)
CCn1c(Sc2nnc(NC(=O)CCN3CCCC3)s2)nc2c1c(=O)n(C)c(=O)n2C,growth,10 µM unless noted,104% (inactive)
C=CCCCCOc1cccc(/C=C2\N=C3SCCCN3C2=O)c1,growth,10 µM unless noted,94.9% (inactive)
O[C@H]1CO[C@H]2[C@@H]1OC[C@@H]2Oc1ccc(Nc2nc(Nc3ccc(F)c(Cl)c3)ncc2F)cc1Cl,growth,10 µM unless noted,104% (inactive)
COc1ccc(S(=O)(=O)ON=C2C=C(C)C(=O)C(C)=C2)cc1,growth,10 µM unless noted,43.7% (inactive)
N#CC1C(=O)c2ccccc2C1c1ccccc1 (stereo not given),growth,10 µM unless noted,108% (inactive) and 103% (inactive)
Oc1c(Cl)cc(Cl)c2ccc(Cn3cc(-c4cc(F)cc(F)c4)nn3)nc12,growth,10 µM unless noted,2.85% (active)
CC(C)(C)c1ccc(S(=O)(=O)N[C@H]2CC[C@H]3[C@@H]4CCc5cc(OS(=O)(=O)O)ccc5[C@H]4CC[C@]23C)cc1,growth,10 µM unless noted,19.6% (inactive)
COc1ccc2c(c1)CCCC21C(=O)Nc2ccccc21 (stereo not given),growth,10 µM unless noted,88% (inactive)
O=C(Nc1ccccc1S)c1ccccc1,growth,10 µM unless noted,105% (inactive)
N#Cc1c(N)nc2c(nnn2-c2cccc(C(F)(F)F)c2)c1N,growth,10 µM unless noted,95.2% (inactive)
O=C(NO)c1ccc(-n2nc(-c3ccccc3)c3ccccc32)cc1,growth,10 µM unless noted,62.4% (inactive)
CCNc1nc(-c2ccc(Cl)c(OC)c2)c(-c2ccnc(NCCCNS(=O)(=O)c3ccc(Cl)cc3)n2)s1,growth,10 µM unless noted,34.9% (inactive)
COCCOC(=O)NC(=O)Nc1ccc(/C(=N/O)c2ccc(Cl)cc2)cc1,growth,10 µM unless noted,-20.4% (active)
CCCCCCCC/C=C\CCCCCCCCOc1ccccc1CCOP(=O)(O)OCC[N+](C)(C)C,growth,10 µM unless noted,-23% (active)
Cc1ccc(/C=C2\SC(=S)N(c3ccc(F)cc3)C2=O)o1,growth,10 µM unless noted,82.8% (inactive)
O=C1NCc2ccc3c(-c4cccc(Cl)c4)c[nH]c3c21,growth,10 µM unless noted,-4.05% (active)
c1cc(CNCCNCc2ccncc2)ccn1,growth,10 µM unless noted,75.8% (inactive)
O=C(Nc1cccc2[nH]c(C(F)(F)F)nc12)c1cc(Cl)ccc1Cl,growth,10 µM unless noted,36.4% (inactive)
C#Cc1cccc(NC(=O)Nc2ccc(NC(=O)CCl)cc2)c1,growth,10 µM unless noted,0.172% [8.25 µM] (active)
COc1cc(/C=C/C(C)=O)ccc1O,growth,10 µM unless noted,81% (inactive) and 77.8% (inactive)
C/C(=N\O)C1(O)CCCCC1,growth,10 µM unless noted,83.6% (inactive)
COC(=O)CNC(=O)[C@H](Cc1ccccc1)NCc1ccncc1,growth,10 µM unless noted,88.6% (inactive)
COc1ccc(NC(=O)c2cc(OC)c(OC)c(OC)c2)cc1O,growth,10 µM unless noted,32.5% (inactive)
Cc1ccc(C2CC(c3ccc(Nc4nc(NCCO)nc(NCCO)n4)cc3)=NN2c2ccc(Cl)cc2)cc1 (stereo not given),growth,10 µM unless noted,80.7% (inactive)
N#Cc1c(-c2ccc(Cl)cc2)c(C#N)c2c(C#N)c(N)nn2c1N,growth,10 µM unless noted,85.8% (inactive)
Cc1nc2c(=O)[nH]c(SCC(=O)Nc3cccc(F)c3)nc2[nH]c1=O,growth,10 µM unless noted,105% (inactive)
O=C(CC(c1ccccc1)N1CCOCC1)c1ccccc1 (stereo not given),growth,10 µM unless noted,83.1% (inactive)
C=C1C(=O)O[C@H]2[C@H]1CC/C(COC(=O)NCCc1ccc(OC)cc1)=C\CC[C@@]1(C)O[C@@H]21,growth,10 µM unless noted,-22% (active)
COc1ccc(C2c3cccn3-c3ccccc3N2C(C)=O)cc1 (stereo not given),growth,10 µM unless noted,-49.9% (active)
O=C(Nc1nn(-c2ccc(Cl)cc2Cl)nc1-c1ccccc1)c1ccccc1,growth,10 µM unless noted,83.8% (inactive)
O=C1NC(=O)N(Cc2ccccc2)CC1Br (stereo not given),growth,10 µM unless noted,56.4% (inactive)
N#CC1c2ccccc2C=CN1C(=O)CCCl (stereo not given),growth,10 µM unless noted,65.5% (inactive)
CN1CCC(CN2c3ccccc3Sc3ccccc32)C1 (stereo not given),growth,10 µM unless noted,63.9% (inactive)
c1ccc(-c2nnn(-c3ccccc3)n2)cc1,growth,10 µM unless noted,88.9% (inactive)
Cc1cc(N2CCCCC2)nc(N(CCCNc2ccnc3cc(Cl)ccc23)Cc2ccco2)n1,growth,10 µM unless noted,-43.6% (active)
CN(C)CCNc1ncc(F)c(-c2cnc3cc(-c4cnn(C)c4)ccn23)n1,growth,0.005 µM,101% (inactive)
same,growth,30 µM,4.9% (active)
COc1cc(NS(C)(=O)=O)ccc1Nc1c2ccccc2nc2ccccc12,growth,2.5 µM,-0.933% (active)
same,growth,10 µM,-43.9% (active) and -9.61% (active) and -4.58% (active)
O=S(=O)(Nc1nccs1)c1ccc(Nc2nc(-c3ccncc3)cs2)cc1,growth,10 µM unless noted,98.6% (inactive)
CC1(C)OB(c2ccc(Cn3cc(F)c(=O)[nH]c3=O)cc2)OC1(C)C,growth,10 µM,97.7% (inactive)
same,growth,50 µM,32.5% (inactive)
O=S(=O)(Nc1ncccn1)c1ccc(NC2Nc3nc4ccccc4nc3S2)cc1 (stereo not given),growth,10 µM unless noted,101% (inactive)
O=C(O)c1ccc(CNS(=O)(=O)c2ccc3ccccc3c2)cc1,growth,10 µM unless noted,68.1% (inactive)
CC(C)(C)c1cc(NC(=O)Cc2ccc(-c3cnc4cc(-c5cnn(CCN6CCOCC6)c5)ccc4n3)cc2)no1,growth,10 µM,4.17% (active)
same,growth,30 µM,6.45% (active)
O=C1Nc2cc(Cl)ccc2/C1=C/c1ccc(N2CCOCC2)s1,growth,10 µM unless noted,93.4% (inactive)
CC(=O)/C=C/c1ccc(OCc2ccc(Cl)cc2)cc1,growth,10 µM,83.9% (inactive)
same,growth,100 µM,14% (inactive)
CNC(=O)c1cc(Oc2ccc(CC(=O)Nc3cc(C(C)(C)C)nn3C)cc2)ccn1,growth,1 µM,85.3% (inactive)
same,growth,10 µM,77% (inactive)
same,growth,30 µM,68.2% (inactive)
O=C(O)c1c(Cl)c(Cl)c(Cl)c(Cl)c1-c1c2cc(I)c(=O)c(I)c-2oc2c(I)c(O)c(I)cc12,growth,10 µM,103% (inactive) and 104% (inactive) and 109% (inactive)
same,growth,100 µM,-52.2% (active)
